# Counter-ions that a name gives are not always drawn.
# System: S. cerevisiae BY4741 (wild-type), vegetative growth in YPD
# Assay: growth sensitivity score (doubling time z-score vs DMSO controls); higher = slower growth, strongly negative scores also mark growth inhibition (complete suppression), active = hit call of the paper; in the data active = 2 or more and inactive = the rest
# Summary of the method: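 Yeast (Saccharomyces cerevisiae BY4741 and AD1-9) was grown in rich medium in microtiter plates from a starting OD600 of 0.065, with optical density read every 15 min over 24 hours. The growth sensitivity score was the difference between compound and solvent-only means, divided by the solvent-only standard deviation. Every experiment had eight solvent-only wells.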
row,SMILES,growth sensitivity score
1,"CC(C(O)c1ccc(O)cc1)N1CCC(Cc2ccccc2)CC1 (stereo unspecified) [Ifenprodil] (stock concentration (mM, diluted 1:100): 9.2)",3.06 (active)
2,"Cc1nc2ccccn2c(=O)c1CCN1CCC(C(=O)c2ccc(F)cc2)CC1 [Pirenperone] (stock concentration (mM, diluted 1:100): 10)",-0.59 (inactive)
3,"CNCC[C@@H](Oc1ccccc1C)c1ccccc1 [Atomexetine hydrochloride] (stock concentration (mM, diluted 1:100): 8.7)",0.06 (inactive)
4,"CC(C)(C)NC(=O)[C@@H]1C[C@@H]2CCCC[C@@H]2CN1C[C@@H](O)[C@H](Cc1ccccc1)NC(=O)[C@H](CC(N)=O)NC(=O)c1ccc2ccccc2n1 [Saquinavir mesylate] (stock concentration (mM, diluted 1:100): 8.8)",2.5 (active)
5,"OCc1cc(C(O)CNCCCCCCOCCCCc2ccccc2)ccc1O (stereo unspecified) [Salmeterol] (stock concentration (mM, diluted 1:100): 10)",3.81 (active)
6,"CCCCC[C@H](O)/C=C/[C@H]1[C@H](O)CC(=O)[C@@H]1CCCCCCC(=O)O [Prostaglandin E1] (stock concentration (mM, diluted 1:100): 10)",-0.67 (inactive)
7,"C=CC1=C(C(=O)O)N2C(=O)[C@@H](NC(=O)/C(=N\O)c3csc(N)n3)[C@H]2SC1 [Cefdinir] (stock concentration (mM, diluted 1:100): 10)",-0.67 (inactive)
8,"CCC(C)n1ncn(-c2ccc(N3CCN(c4ccc(OCC5COC(Cn6cncn6)(c6ccc(Cl)cc6Cl)O5)cc4)CC3)cc2)c1=O (stereo unspecified) [Itraconazole] (stock concentration (mM, diluted 1:100): 10.1)",10.9 (active)
9,"Nc1ccn([C@H]2CC[C@@H](CO)O2)c(=O)n1 [Zalcitabine] (stock concentration (mM, diluted 1:100): 10)",-1.35 (inactive)
10,"CC(C)(C)NCC(O)c1ccc(O)c(CO)c1 (stereo unspecified) [Salbutamol sulfate] (stock concentration (mM, diluted 1:100): 9.7)",-0.62 (inactive)
11,"CC(=O)NC[C@H]1CN(c2ccc(N3CCOCC3)c(F)c2)C(=O)O1 [Linezolide] (stock concentration (mM, diluted 1:100): 10)",-1.67 (inactive)
12,"CC(=O)OCC(CCn1cnc2cnc(N)nc21)COC(C)=O [Famciclovir] (stock concentration (mM, diluted 1:100): 10)",-1.36 (inactive)
13,"Cc1ncc([N+](=O)[O-])n1CC(C)O (stereo unspecified) [Secnidazole] (stock concentration (mM, diluted 1:100): 10)",-0.7 (inactive)
14,"CC1=Nc2ccc(Cl)cc2S(=O)(=O)N1 [Diazoxide] (stock concentration (mM, diluted 1:100): 10)",-0.72 (inactive)
15,"CC(C)(C)C(O)/C=C/c1ccc2c(c1)OCO2 (stereo unspecified) [Stiripentol] (stock concentration (mM, diluted 1:100): 10)",2.6 (active)
16,"O=c1c(-c2ccccc2)c1-c1ccccc1 [Diphenylcyclopropenone] (stock concentration (mM, diluted 1:100): 10)",39.9 (active)
17,"COCCCOc1ccnc(C[S+]([O-])c2nc3ccccc3[nH]2)c1C (stereo unspecified) [Rabeprazole] (stock concentration (mM, diluted 1:100): 10.6)",12.2 (active)
18,"COC(=O)C1=C(C)NC(C)=C(C(=O)OC)C1c1ccccc1[N+](=O)[O-] [Nifedipine] (stock concentration (mM, diluted 1:100): 10.7)",4.28 (active)

row,SMILES,growth sensitivity score
1,"Fc1ccc([C@@H]2CCNC[C@H]2COc2ccc3c(c2)OCO3)cc1 [Paroxetine] (stock concentration (mM, diluted 1:100): 8.8)",1.33 (inactive)
2,"CC(C)[C@H]1CC[C@H](C(=O)N[C@H](Cc2ccccc2)C(=O)O)CC1 [Nateglinide] (stock concentration (mM, diluted 1:100): 10)",-0.35 (inactive)
3,"C[C@@H]1CN(CCCn2c3ccccc3c3ccccc32)C[C@H](C)N1 [Rimcazole] (stock concentration (mM, diluted 1:100): 10.1)",89.4 (active)
4,"COc1ccc(CC(C)NCC(O)c2ccc(O)c(NC=O)c2)cc1 (stereo unspecified) [Formoterol fumarate dihydrate] (stock concentration (mM, diluted 1:100): 7)",-0.1 (inactive)
5,"CN1C(=O)CC[C@H]1c1cccnc1 [Cotinine] (stock concentration (mM, diluted 1:100): 10)",0.49 (inactive)
6,"O=c1c(O[C@@H]2O[C@H](CO)[C@H](O)[C@H](O)[C@H]2O)c(-c2ccc(O)c(O)c2)oc2cc(O)cc(O)c12 [Hyperoside] (stock concentration (mM, diluted 1:100): 8.8)",-0.31 (inactive)
7,"COc1cc2nc(N(C)CCCNC(=O)C3CCCO3)nc(N)c2cc1OC (stereo unspecified) [Alfuzosin] (stock concentration (mM, diluted 1:100): 10)",-0.26 (inactive)
8,"Cc1c(O)c(=O)ccn1C [Deferiprone] (stock concentration (mM, diluted 1:100): 10)",0.2 (inactive)
9,"COC(=O)C1=C(C)NC(C)=C(C(=O)OC(C)C)C1c1cccc2nonc12 (stereo unspecified) [Isradipine] (stock concentration (mM, diluted 1:100): 9.9)",0.93 (inactive)
10,"CC12CC3CC(C)(C1)CC(N)(C3)C2 [Memantine hydrochloride] (stock concentration (mM, diluted 1:100): 8.3)",-0.66 (inactive)
11,"CC(=O)SCC(Cc1ccccc1)C(=O)NCC(=O)OCc1ccccc1 (stereo unspecified) [Acetorphan] (stock concentration (mM, diluted 1:100): 10)",0.93 (inactive)
12,"CCN(CC)CC(=O)Nc1c(C)cccc1C [Lidocaine] (stock concentration (mM, diluted 1:100): 9.6)",-0.16 (inactive)
13,"CC(C)NCC(O)COc1ccc(COCCOC(C)C)cc1 (stereo unspecified) [Bisoprolol fumarate] (stock concentration (mM, diluted 1:100): 8.5)",0.65 (inactive)
14,"CC(C)NCC(O)c1ccc(NS(C)(=O)=O)cc1 (stereo unspecified) [Sotalol hydrochloride] (stock concentration (mM, diluted 1:100): 8.8)",-1.04 (inactive)
15,"CCCN[C@H]1CCc2nc(N)sc2C1 [Pramipexole] (stock concentration (mM, diluted 1:100): 10)",-0.06 (inactive)
16,"O=C(CCCN1CCC(O)(c2ccc(Cl)cc2)CC1)c1ccc(F)cc1 [Haloperidol] (stock concentration (mM, diluted 1:100): 10)",5.41 (active)
17,"O=C(O[C@@H]1C[C@@H]2C[C@H]3C[C@H](C1)N2CC3=O)c1c[nH]c2ccccc12 [Dolasetron mesylate] (stock concentration (mM, diluted 1:100): 10.4)",0.44 (inactive)
18,"CC(CCCCC(=O)Nc1ccc(C(F)(F)F)cc1)NCCc1cnc[nH]1 (stereo unspecified) (stock concentration (mM, diluted 1:100): 10)",-0.06 (inactive)
